Results as given in PubChem BioAssay AID1159580 (chemical genetic matrix, 2015).
“And” between values parts separate entries of the source, which are not always exact repeats. Identical values can stand only once. Screen size: about 5,500 compounds; about 2,000 (36%) were called active. Another 18% or so got no clear call; they are omitted. Rule as the data show it: active = normalized growth mostly below about 0.91 (no sharp cut-off); inconclusive = no clear call, values can overlap the other calls; inactive = mostly above about 0.92. Some of the results follow. The source holds several records for some structures; these can differ, active in one and inactive in another.

Assay: chemical genetic growth profiling, strain panel (AID 1159580);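 also: tested at 20 µM; growth read once vehicle control cultures reached saturation at 30 °C; 1 = growth at the plate median or of vehicle wells; lower values mean less growth of the strain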
Details: S. cerevisiae deletion strains, growth OD

CN(C)CCCN1c2ccccc2Sc2ccc(C(F)(F)F)cc21
normalized growth (locus YAL013W, strain DEP1, stronger effect = lower value): 0.982 (inactive) and 0.939 (inactive) | normalized growth (locus YAL021C, strain ccr4, stronger effect = lower value): 0.799 (active) | normalized growth (locus YAL026C, strain drs2, stronger effect = lower value): 0.329 (active) | normalized growth (locus YAL030W, strain snc1, stronger effect = lower value): 1.01 (inactive) | normalized growth (locus YAL040C, strain CLN3, stronger effect = lower value): 0.99 (inactive) | normalized growth (locus YBL061C, strain skt5, stronger effect = lower value): 1.02 (inactive) | normalized growth (locus YBR009C, strain hhf1, stronger effect = lower value): 0.961 (inactive) | normalized growth (locus YBR021W, strain FUR4, stronger effect = lower value): 1.04 (inactive) | normalized growth (locus YBR023C, strain chs3, stronger effect = lower value): 0.999 (inactive) | normalized growth (locus YBR171W, strain sec66, stronger effect = lower value): 1.03 (inactive) | normalized growth (locus YBR229C, strain ROT2, stronger effect = lower value): 0.955 (inactive) | normalized growth (locus YBR231C, strain swc5, stronger effect = lower value): 1.04 (inactive) | normalized growth (locus YBR279W, strain paf1, stronger effect = lower value): 1.01 (inactive) | normalized growth (locus YCL011C, strain gbp2, stronger effect = lower value): 1.01 (inactive) | normalized growth (locus YCL016C, strain dcc1, stronger effect = lower value): 1.01 (inactive) | normalized growth (locus YCL029C, strain bik1, stronger effect = lower value): 0.968 (inactive) | normalized growth (locus YCL061C, strain MRC1 (second series), stronger effect = lower value): 0.987 (inactive) | normalized growth (locus YCL061C, strain MRC1, stronger effect = lower value): 1.02 (inactive) | normalized growth (locus YCL069W, strain vba3, stronger effect = lower value): 1.01 (inactive) | normalized growth (locus YCR088W, strain abp1, stronger effect = lower value): 1.02 (inactive) | normalized growth (locus YDL005C, strain med2, stronger effect = lower value): 1.06 (inactive) | normalized growth (locus YDL035C, strain GPR1, stronger effect = lower value): 0.983 (inactive) | normalized growth (locus YDL040C, strain nat1, stronger effect = lower value): 1.01 (inactive) | normalized growth (locus YDL074C, strain BRE1, stronger effect = lower value): 1.01 (inactive) | normalized growth (locus YDL101C, strain DUN1, stronger effect = lower value): 0.981 (inactive) | normalized growth (locus YDL134C, strain PPH21, stronger effect = lower value): 0.99 (inactive) | normalized growth (locus YDL185W, strain tfp1, stronger effect = lower value): 0.963 (inactive) | normalized growth (locus YDL192W, strain arf1, stronger effect = lower value): 0.963 (inactive) | normalized growth (locus YDR001C, strain nth1, stronger effect = lower value): 1.02 (inactive) | normalized growth (locus YDR069C, strain doa4, stronger effect = lower value): 0.846 (active) | normalized growth (locus YDR101C, strain arx1, stronger effect = lower value): 0.994 (inactive) | normalized growth (locus YDR137W, strain rgp1, stronger effect = lower value): 1.25 [resistant] (active) | normalized growth (locus YDR150W, strain NUM1, stronger effect = lower value): 0.978 (inactive) and 0.989 (inactive) | normalized growth (locus YDR159W, strain sac3, stronger effect = lower value): 1.07 (inactive) | normalized growth (locus YDR162C, strain NBP2, stronger effect = lower value): 0.971 (inactive) | normalized growth (locus YDR195W, strain ref2): 1.27 [resistant] (active) | normalized growth (locus YDR297W, strain sur2, stronger effect = lower value): 1.02 (inactive) | normalized growth (locus YDR318W, strain mcm21, stronger effect = lower value): 1 (inactive) | normalized growth (locus YDR334W, strain swr1, stronger effect = lower value): 1.02 (inactive) | normalized growth (locus YDR335W, strain msn5, stronger effect = lower value): 1.02 (inactive) | normalized growth (locus YDR363W, strain ESC2, stronger effect = lower value): 0.896 (inactive) | normalized growth (locus YDR388W, stronger effect = lower value): 0.986 (inactive) | normalized growth (locus YDR392W, strain spt3, stronger effect = lower value): 1.22 [resistant] (active) | normalized growth (locus YDR502C, strain sam2, stronger effect = lower value): 0.992 (inactive) | normalized growth (locus YEL003W, strain gim4, stronger effect = lower value): 1 (inactive) | normalized growth (locus YEL037C, strain rad23, stronger effect = lower value): 1.01 (inactive) | normalized growth (locus YEL061C, strain CIN8 (second series), stronger effect = lower value): 1.01 (inactive) | normalized growth (locus YEL061C, strain CIN8, stronger effect = lower value): 0.989 (inactive) | normalized growth (locus YER002W, strain NOP16, stronger effect = lower value): 1.04 (inactive) | normalized growth (locus YER015W, strain faa2, stronger effect = lower value): 1.01 (inactive) | normalized growth (locus YER016W, strain bim1, stronger effect = lower value): 1.02 (inactive) | normalized growth (locus YER110C, stronger effect = lower value): 0.961 (inactive) | normalized growth (locus YER111C, strain swi4, stronger effect = lower value): 1.01 (inactive) | normalized growth (locus YER155C, strain BEM2 (second series), stronger effect = lower value): 1.06 (inactive) | normalized growth (locus YER155C, strain BEM2, stronger effect = lower value): 1 (inactive) | normalized growth (locus YER167W, strain BCK2, stronger effect = lower value): 0.997 (inactive) | normalized growth (locus YFR010W, strain ubp6, stronger effect = lower value): 0.831 (active) | normalized growth (locus YGL078C, strain dbp3, stronger effect = lower value): 0.985 (inactive) | normalized growth (locus YGL086W, strain mad1, stronger effect = lower value): 0.998 (inactive) | normalized growth (locus YGL167C, strain pmr1, stronger effect = lower value): 1.02 (inactive) | normalized growth (locus YGL173C, strain kem1, stronger effect = lower value): 0.996 (inactive) | normalized growth (locus YGL227W, strain vid30, stronger effect = lower value): 1.03 (inactive) | normalized growth (locus YGL240W, strain doc1, stronger effect = lower value): 1.05 (inactive) | normalized growth (locus YGL248W, strain PDE1, stronger effect = lower value): 0.983 (inactive) | normalized growth (locus YGL253W, strain hxk2, stronger effect = lower value): 1 (inactive) | normalized growth (locus YGR078C, strain PAC10, stronger effect = lower value): 1.01 (inactive) | normalized growth (locus YGR135W, strain pre9, stronger effect = lower value): 0.982 (inactive) | normalized growth (locus YGR229C, strain SMI1, stronger effect = lower value): 0.976 (inactive) and 0.395 (active) | normalized growth (locus YGR252W, strain gcn5, stronger effect = lower value): 0.989 (inactive) | normalized growth (locus YHR013C, strain ard1, stronger effect = lower value): 0.939 (inactive) | normalized growth (locus YHR027C, strain rpn1, stronger effect = lower value): 1.01 (inactive) | normalized growth (locus YHR030C, strain SLT2, stronger effect = lower value): 0.991 (inactive) and 1 (inactive) | normalized growth (locus YHR079C, strain IRE1 (second series), stronger effect = lower value): 0.975 (inactive) | normalized growth (locus YHR079C, strain IRE1, stronger effect = lower value): 0.991 (inactive) | normalized growth (locus YHR094C, strain hxt1, stronger effect = lower value): 0.981 (inactive) | normalized growth (locus YHR129C, strain ARP1, stronger effect = lower value): 1 (inactive) | normalized growth (locus YHR142W, strain chs7, stronger effect = lower value): 0.958 (inactive) | normalized growth (locus YHR200W, strain rpn10, stronger effect = lower value): 0.988 (inactive) | normalized growth (locus YIL066C, strain RNR3, stronger effect = lower value): 0.973 (inactive) | normalized growth (locus YIL073C, strain SPO22, stronger effect = lower value): 0.942 (inactive) | normalized growth (locus YIL125W, strain kgd1, stronger effect = lower value): 0.974 (inactive) | normalized growth (locus YIR030C, strain dcg1, stronger effect = lower value): 0.974 (inactive) | normalized growth (locus YJL092W, strain hpr5, stronger effect = lower value): 1.01 (inactive) | normalized growth (locus YJL095W, strain BCK1 (second series), stronger effect = lower value): 0.968 (inactive) | normalized growth (locus YJL095W, strain BCK1, stronger effect = lower value): 1.02 (inactive) and 0.998 (inactive) | normalized growth (locus YJL115W, strain asf1, stronger effect = lower value): 1.03 (inactive) | normalized growth (locus YJL129C, strain trk1, stronger effect = lower value): 1.03 (inactive) | normalized growth (locus YJL134W, strain LCB3, stronger effect = lower value): 0.987 (inactive) | normalized growth (locus YJL154C, strain vps35, stronger effect = lower value): 1.01 (inactive) | normalized growth (locus YJL164C, strain tpk1, stronger effect = lower value): 0.921 (inactive) | normalized growth (locus YJL166W, strain qcr8, stronger effect = lower value): 0.951 (inactive) | normalized growth (locus YJL168C, strain set2, stronger effect = lower value): 0.978 (inactive) | normalized growth (locus YJL187C, strain SWE1 (second series), stronger effect = lower value): 0.992 (inactive) | normalized growth (locus YJL187C, strain SWE1, stronger effect = lower value): 1.01 (inactive) | normalized growth (locus YJR043C, strain POL32, stronger effect = lower value): 1 (inactive)
